Our source for the food intake values is the supplement of paper PMC6288085.

Where a name gives a salt, the structure may show the parent alone. ± gives the uncertainty stated by the source.

The assay has as its system Caenorhabditis elegans N2. Briefly: food intake (mean delta OD600 / animal over 72 h) with 50 uM loxapine co-treatment (OD600 units per animal); higher = more food eaten (less suppression of loxapine-induced hyperphagia). The note with it: first compound 33 µM, loxapine concentration 50 µM. Here is the method: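 C. elegans N2 adults (FUDR-sterilised, day 1) in 96-well plates fed gamma-irradiated bacteria. Each library drug (MedChemExpress FDA-approved library) at 33 uM was combined with loxapine at 50 uM. Food intake was measured as bacterial clearance: the change in OD600 from day 1 to 72 h, normalised per animal (mean over 14-21 wells of about 10-12 worms). Drugs flagged for bacterial lysis or sickness were excluded by the authors.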
For `C[N+](C)(C)CCCCCCCCCC[N+](C)(C)C` [decamethonium (bromide)] + CN1CCN(C2=Nc3ccccc3Oc3ccc(Cl)cc32)CC1 [loxapine], the food intake stood at 0.0222 ± 0.0054.

As to `O=[N+]([O-])C(Br)(CO)CO` [bronopol] + CN1CCN(C2=Nc3ccccc3Oc3ccc(Cl)cc32)CC1 [loxapine], the food intake turned out to be 0.0259 ± 0.0077.

Take `Cc1ccc(O)cc1.Cc1cccc(O)c1.Cc1ccccc1O` [cresol] + CN1CCN(C2=Nc3ccccc3Oc3ccc(Cl)cc32)CC1 [loxapine]: the food intake worked out at 0.0212 ± 0.0037.

With `O=C(N/N=C/c1ccc([N+](=O)[O-])o1)c1cc([N+](=O)[O-])cc([N+](=O)[O-])c1O` [nifursol] + CN1CCN(C2=Nc3ccccc3Oc3ccc(Cl)cc32)CC1 [loxapine], the food intake worked out at 0.0249 ± 0.0032.

Regarding `COc1ccc(CN2CCNCC2)c(OC)c1OC` [trimetazidine (dihydrochloride)] + CN1CCN(C2=Nc3ccccc3Oc3ccc(Cl)cc32)CC1 [loxapine], the food intake is 0.0224 ± 0.003.

`COc1cc2c(cc1OC)C1CC(=O)C(CC(C)C)CN1CC2` (configuration not stated) [tetrabenazine] + CN1CCN(C2=Nc3ccccc3Oc3ccc(Cl)cc32)CC1 [loxapine]: the food intake was found to be 0.0274 ± 0.017.

Regarding `CCCCCCCCCCC(=O)O[C@H]1CC[C@H]2[C@@H]3CCC4=CC(=O)CC[C@]4(C)[C@H]3CC[C@]12C` [testosterone (undecanoate)] + CN1CCN(C2=Nc3ccccc3Oc3ccc(Cl)cc32)CC1 [loxapine], the food intake was determined as 0.0238 ± 0.0023.

With `CCC1(c2cccc(O)c2)CCCCN(C)C1` (configuration not stated) [meptazinol (hydrochloride)] + CN1CCN(C2=Nc3ccccc3Oc3ccc(Cl)cc32)CC1 [loxapine], the food intake came out at 0.0231 ± 0.0039.

On to `CN1[C@@H]2CC(O)C[C@H]1[C@@H]1O[C@@H]12` (some centres not stated) [scopine (hydrochloride)] + CN1CCN(C2=Nc3ccccc3Oc3ccc(Cl)cc32)CC1 [loxapine], for which the food intake is 0.00616 ± 0.012.

With `C[C@]12CCC(=O)C(O)=C1CC[C@@H]1[C@@H]2CC[C@]2(C)C(=O)CC[C@@H]12` [formestane] + CN1CCN(C2=Nc3ccccc3Oc3ccc(Cl)cc32)CC1 [loxapine], the food intake was 0.0217 ± 0.0021.

`Oc1cccc2cccnc12` [8-hydroxyquinoline] + CN1CCN(C2=Nc3ccccc3Oc3ccc(Cl)cc32)CC1 [loxapine]: the food intake was found to be 0.0224 ± 0.0032.

For `C=CCN1CC[C@]23c4c5ccc(O)c4O[C@H]2C(=O)CC[C@@]3(O)[C@H]1C5` [naloxone (hydrochloride)] + CN1CCN(C2=Nc3ccccc3Oc3ccc(Cl)cc32)CC1 [loxapine], the food intake worked out at 0.0254 ± 0.0053.
